The values below come from PubChem BioAssay.

Unmarked numbers belong to inactive results.

The test is described as follows: JC-1 mitochondrial signal, unstimulated adipocytes – cell-based, JC-1 fluorescence, 3T3-L1 adipocytes, 24 h, 100 nL compound, profiling panel (AID 1168). Also: test concentration not given here. The settings on record: JC-1 mitochondrial fluorescence, higher = more signal, called active from +8 up or from −8 down.
Turning to `C=CCC(OC(C)=O)[C@@H]1[C@@H](N(Cc2ccc(-c3ccccc3)cc2)C(=O)Cc2ccc(OC)cc2)c2cc(OCCCO)ccc2N1C(=O)c1ccc2ccccc2n1` (some centres undefined), the z-score was -0.269.

Consider `COc1ccc(C#Cc2ccc3c(c2)[C@]2(C(=O)N3)[C@H](C(=O)NC[C@H](O)c3ccccc3)[C@H]3C(=O)O[C@H](c4ccccc4)[C@H](c4ccccc4)N3[C@@H]2c2ccc(OCCO)cc2)cc1`, for which the z-score is 2.53.

As to `COCCOC(=O)N1C(=O)[C@@]2(c3cc(C#CC4(O)CCCCCC4)ccc31)[C@H](C(=O)N1CCCCCCC1)[C@H]1C(=O)O[C@H](c3ccccc3)[C@H](c3ccccc3)N1[C@@H]2c1ccccc1OCCO`, the z-score was 0.656.

With `COC(=O)c1ccc(OC)c(/C=C\CC(OC(C)=O)c2ccccc2)c1` (centres undefined), the z-score was -1.15.

Regarding `Cc1ccc([C@H]2C(C(=O)O)=C[C@@H](C)N2S(=O)(=O)c2ccc(C)cc2)cc1`, the z-score is -0.642.

For `NCCCCCCNC(=O)[C@H]1C[C@H]2C(=O)NCC(=O)N2[C@H]1c1cccc(OCCO)c1`, the z-score is -0.194.

As for `COc1ccc(CCN2C(=O)[C@@]3(Cc4ccccc42)c2ccccc2C(=O)N(Cc2ccccc2Cl)[C@H]3c2ccc(CO)cc2)cc1`, the z-score was -0.106.

As for `C=CC[C@@H](OC(=O)Nc1ccc(OC)cc1)c1ccc(O)c2ccccc12`, the z-score is -1.55.

In the case of `CC(C)C[C@@H]1NC(=O)[C@@H]2C[C@H](C(=O)NCCCCCC[N+](C)(C)C)[C@H](c3ccc(O)cc3)N2C1=O`, the z-score was 0.566.
